A short description of experiment [1]: Cellular Toxicity (caspase-3) H-4-II-E (AID 663).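 Further: cells exposed to compound for 16 hr before readout.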 To be noted: H-4-II-E rat hepatoma, scaled: DMSO 0%, 100 µM tamoxifen 100%; at 92.2 µM (top of the series). The essentials:
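Caspase 3/7 activation measured by luminescent aminoluciferin substrate cleavage after 16 hr compound treatment of H-4-II-E cells in complete medium. Increase normalized between DMSO (basal) and 100 uM tamoxifen (100%); Hill-equation AC50 from concentration-response.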

Experiment [2] has as its target Cytochrome P450 3A4 (Homo sapiens) (UniProt P08684). The experiment is described as follows: qHTS Assay for Inhibitors and Substrates of Cytochrome P450 3A4 (AID 884). Further: nearly all actives have a fitted effect of over 50% in size. Further: potency means the concentration at half of the fitted maximal effect. Summed up:
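Luminescent readout of luciferin produced by CYP3A4 (20 nM) dealkylation of Luciferin-PPXE, 25 uM (its KM). NADPH-driven reaction ran 60 min at RT after 10 min compound preincubation; data scaled to 57 uM ketoconazole as 100% inhibition.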

Experiment [3] can be described thus: MultiTox-Fluor Cytotoxicity Assay - LYMP1-001 - Live Cells (AID 947). Further: potency means the concentration at half of the fitted maximal effect.
A short description of experiment [4]: MultiTox-Fluor Cytotoxicity Assay - LYMP1-002 - Dead Cells (AID 960). Further: nearly all actives have a fitted effect of over 60% in size. Further: potency means the concentration at half of the fitted maximal effect. The essentials: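 Concentration-dependent increases in membrane-leaked protease activity are quantified in LYMP1-002 cells after 16 hr treatment; values are normalized against DMSO and tetraoctylammonium bromide (15 uM) controls and AC50 derived by Hill modeling.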
Experiment [5] can be described thus: Cell Viability - LYMP2-004 (AID 966). Further: nearly all actives have a fitted effect of over 65% in size. Further: potency means the concentration at half of the fitted maximal effect. Summed up:
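Viable-cell number estimated from ATP luminescence (CellTiter-Glo) in 2500 human lymphoblastoid cells/well after 24 hr at 37 C with compound. AC50 fitted to the standard Hill equation.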

Experiment [6] in a line: Cell Viability - LYMP2-013 (AID 970). Further: nearly all actives have a fitted effect of over 55% in size. Further: potency means the concentration at half of the fitted maximal effect. Summed up:
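In complete culture medium, human lymphoblastoid cells were dosed for 24 hr at 37 C, with tetraoctylammonium bromide (6.4pM to 92 uM) as positive control. Viability reflects luciferase-based ATP signal; AC50 derived from concentration-response curves.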

The nature of experiment [7]: Cell Viability - LYMP2-002 (AID 977).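 Further: compound exposure lasted 24 h at 37 °C.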 Further: potency means the concentration at half of the fitted maximal effect. Summed up:
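Human lymphoblastoid cells (2500/well) in complete medium were preincubated 5 hr at 37 C, then exposed to compounds for 24 hr at 37 C. Intracellular ATP was read by CellTiter-Glo luminescence; AC50 came from Hill-equation concentration-response fits.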

Experiment [8] is described as follows: Cell Viability - LYMP2-006 (AID 978). Further: nearly all actives have a fitted effect of over 60% in size. Further: potency means the concentration at half of the fitted maximal effect. The essentials:
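Concentration-dependent loss of intracellular ATP in a human lymphoblastoid line after 24 hr treatment at 37 C was measured by CellTiter-Glo luminescence, with AC50 values obtained from standard Hill-equation modelling.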

Experiment [9] can be described thus: Cell Viability - LYMP2-010 (AID 981). Further: potency means the concentration at half of the fitted maximal effect; nearly all actives have a fitted effect of over 55% in size. The essentials: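 This 24 hr viability screen uses LYMP2-010 lymphoblastoid cells, quantifies ATP via luciferase luminescence, and derives AC50 from Hill fits of qHTS concentration-response data.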
Experiment [10] can be described thus: Cell Viability - LYMP2-014 (AID 983). Further: nearly all actives have a fitted effect of over 50% in size. Further: potency means the concentration at half of the fitted maximal effect. Summed up: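 Quantitative HTS in lymphoblastoid cells: 24 hr compound exposure, then CellTiter-Glo ATP luminescence. Positive control was tetraoctylammonium bromide, 6.4pM to 92 uM.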
Experiment [11] can be described thus: Cell Viability - LYMP2-022 (AID 987). Further: nearly all actives have a fitted effect of over 55% in size. Further: potency means the concentration at half of the fitted maximal effect. Summed up: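 In this qHTS cytotoxicity screen, compound titrations were incubated 24 hr at 37 C with human lymphoblastoid cells in complete medium. Luciferase-based ATP luminescence provided the viability signal.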
The nature of experiment [12]: Cell Viability - LYMP2-024 (AID 988). Further: nearly all actives have a fitted effect of over 60% in size. Further: potency means the concentration at half of the fitted maximal effect. Summed up: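 Cells at 2500 per well received compound for 24 hr after a 5 hr settling period. Viability was scored by CellTiter-Glo luminescence, with AC50 from Hill fits.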
A short description of experiment [13]: qHTS assay for small molecule activators of the p53 signaling pathway (AID 651743; active means well fitted activation curve with a large enough effect in the signal ratio, not every such curve was filed as active; inconclusive means small, poorly fitted or top-dose-only effect, or a change in a side signal; the % refers to the signal ratio; further: potency means the concentration at half of the fitted maximal effect; on activation: % of control where 0% means no effect). Conditions: HCT-116 p53RE-bla, beta-lactamase FRET ratio, 16 h; activation: stronger effect = higher value. Summed up:
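A beta-lactamase reporter under p53 response element control, stably carried by HCT-116 cells, reported pathway activation. Test compounds were applied for 16 hours at 37 C, and fluorescence was measured 2 hours after adding the B/G FRET substrate.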

A short description of experiment [14]: qHTS assay for small molecule disruptors of the mitochondrial membrane potential - 1 hr assay (AID 651754; calls by dose curve; further: nearly all actives have a fitted effect of over 35% in size; further: potency means the concentration at half of the fitted maximal effect). The essentials: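 In this qHTS format, a 1 hr compound treatment of HepG2 cells precedes Mito-MPS staining, and membrane potential is judged from aggregate (red) against monomer (green) fluorescence intensity.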
For orientation: Quantitative high-throughput screening tests each substance at several concentrations.

Experiment [15] in a line: qHTS assay for small molecule agonists of the antioxidant response element (ARE) signaling pathway measured by Nrf2-dependant transcriptional activity (AID 720636; active means well fitted curve in the direction sought with a large enough effect in the repeat runs; inconclusive means weak or mixed curves; inactive means no such curve, though single readings can be large; an effect the other way counts as inactive or inconclusive;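 further: HepG2 cells with an ARE-driven luciferase reporter; % of control where 0% means no effect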). Summed up:
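In HepG2 cells engineered with an Nrf2-responsive luciferase gene, ARE induction was quantified as luminescence after 16 hr compound treatment at 37 C.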

The nature of experiment [16]: qHTS assay for cell viability of HEK293 cells (AID 743288). Further: nearly all actives have a fitted effect of over 50% in size. Further: potency means the concentration at half of the fitted maximal effect. On max response: on the % scale 0 is the no-effect control and ±100 the full control effect. Conditions: ATP luminescence (CellTiter-Glo), 18 h; max response: stronger effect = lower value. Summed up:
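Quantitative high-throughput screen: compounds were pinned onto parental HEK293 cells (2,000 per well) after a minimum 5 h settling at 37 C, incubated 18 h at 37 C, and intracellular ATP measured by luciferase luminescence.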

Experiment [17] has as its target Vitamin D3 receptor (Homo sapiens) (UniProt P11473). Briefly: qHTS assay for small molecule agonists of vitamin D receptor signaling (AID 588543; calls by dose curve;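 further: 0% = DMSO basal and 100% = reference agonist control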). Summed up: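 qHTS in agonist mode: compound titrations stimulate a VDR-driven β-lactamase reporter in HEK293T cells over 16 h at 37 °C. Response normalized to 50 nM 1α,25-dihydroxyvitamin D3 = 100%, DMSO = 0%; Hill fitting gives EC50 and maximal response.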

In experiment [18] the target is Nuclear receptor ROR-gamma (Homo sapiens) (UniProt P51449). Briefly: qHTS assay for small molecule antagonists of the retinoid-related orphan receptor gamma (ROR-gamma) signaling pathway (AID 651802). Further: potency means the concentration at half of the fitted maximal effect; nearly all actives have a fitted effect of over 60% in size. Summed up: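 Doxycycline-induced reporter activity in engineered CHO cells (TET-inducible ROR, RORE-LUC) was measured by luminescence after 16hr compound exposure at 37C.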
Nuclear receptor ROR-gamma (Homo sapiens), sequence (P51449 whole entry, looked up): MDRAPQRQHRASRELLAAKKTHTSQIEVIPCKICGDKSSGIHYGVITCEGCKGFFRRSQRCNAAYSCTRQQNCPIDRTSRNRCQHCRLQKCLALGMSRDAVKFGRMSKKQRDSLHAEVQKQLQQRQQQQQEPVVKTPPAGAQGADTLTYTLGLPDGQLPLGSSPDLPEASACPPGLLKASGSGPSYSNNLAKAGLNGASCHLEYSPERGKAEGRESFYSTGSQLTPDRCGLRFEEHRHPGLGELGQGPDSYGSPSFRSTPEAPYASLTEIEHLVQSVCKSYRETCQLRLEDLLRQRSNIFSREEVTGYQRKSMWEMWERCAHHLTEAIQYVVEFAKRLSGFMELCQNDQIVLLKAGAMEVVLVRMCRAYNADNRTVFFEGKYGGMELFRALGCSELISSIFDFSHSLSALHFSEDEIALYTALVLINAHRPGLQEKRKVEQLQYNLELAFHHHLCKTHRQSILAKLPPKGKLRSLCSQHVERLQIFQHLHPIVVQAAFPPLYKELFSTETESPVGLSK

In experiment [19] the target is Estrogen receptor (Homo sapiens) (UniProt P03372). Briefly: qHTS assay for small molecule antagonists of estrogen receptor alpha signaling (AID 588513; active means well fitted curve in the direction sought with a large enough effect in the signal ratio, with a control signal flat, not every such curve was filed as active; inconclusive means small, poorly fitted or top-dose-only effect, or effect the other way, or a change in a side signal; inactive means no such curve, though single readings can be large or run the other way; the % refers to the signal ratio; further: potency means the concentration at half of the fitted maximal effect). Summed up:
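Cells were plated at 5000/well and incubated 4 h at 37 C. Compounds were added as 1:2 dilution series, duplicates. 17-beta-estradiol (0.5nM final) was added for 18 h before CCF4 detection.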

Experiment [20] has as its target Peroxisome proliferator-activated receptor delta (Homo sapiens) (UniProt Q03181). The experiment is described as follows: qHTS assay for small molecule agonists of peroxisome proliferator-activated receptor delta signaling (AID 588534; calls by dose curve;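 further: 0% = DMSO basal wells and 100% = positive control agonist at 10 µM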). Summed up: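 EC50 and efficacy values derive from Hill fits of a concentration series in a beta-lactamase reporter cell assay. Exposure is 18 hrs at 37 C, with CCF4 fluorescence as the readout.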

“And” between values parts separate entries of the source, which are not always exact repeats. Equal entries are not always repeated. The source holds several records for some structures; these can differ, active in one and inactive in another. Unmarked numbers belong to inactive results. The source made the active and inactive calls. Unless noted, the call rests on the fitted dose curve; in most records, active means well fitted curve in the direction sought with a large enough effect; inconclusive means small, poorly fitted or top-dose-only effect, or another doubt; inactive means no such curve, though single readings can be large; an effect the other way counts as inactive or inconclusive.

Cytochrome P450 3A4 (Homo sapiens), sequence (P08684 whole entry, looked up): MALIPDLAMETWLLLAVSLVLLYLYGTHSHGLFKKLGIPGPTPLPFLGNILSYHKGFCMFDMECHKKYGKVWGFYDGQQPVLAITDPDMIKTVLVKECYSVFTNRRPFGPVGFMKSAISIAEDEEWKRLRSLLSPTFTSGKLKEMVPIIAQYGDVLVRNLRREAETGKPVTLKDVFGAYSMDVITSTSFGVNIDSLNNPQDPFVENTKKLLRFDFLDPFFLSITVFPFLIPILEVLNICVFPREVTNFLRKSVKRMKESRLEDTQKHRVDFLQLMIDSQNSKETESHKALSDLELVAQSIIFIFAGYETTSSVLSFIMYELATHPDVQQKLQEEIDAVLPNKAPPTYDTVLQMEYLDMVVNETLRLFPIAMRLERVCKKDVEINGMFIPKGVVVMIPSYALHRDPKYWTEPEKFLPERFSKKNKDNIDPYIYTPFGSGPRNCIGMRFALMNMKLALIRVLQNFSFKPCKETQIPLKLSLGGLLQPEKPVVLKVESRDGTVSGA
Peroxisome proliferator-activated receptor delta (Homo sapiens), sequence (Q03181 whole entry, looked up): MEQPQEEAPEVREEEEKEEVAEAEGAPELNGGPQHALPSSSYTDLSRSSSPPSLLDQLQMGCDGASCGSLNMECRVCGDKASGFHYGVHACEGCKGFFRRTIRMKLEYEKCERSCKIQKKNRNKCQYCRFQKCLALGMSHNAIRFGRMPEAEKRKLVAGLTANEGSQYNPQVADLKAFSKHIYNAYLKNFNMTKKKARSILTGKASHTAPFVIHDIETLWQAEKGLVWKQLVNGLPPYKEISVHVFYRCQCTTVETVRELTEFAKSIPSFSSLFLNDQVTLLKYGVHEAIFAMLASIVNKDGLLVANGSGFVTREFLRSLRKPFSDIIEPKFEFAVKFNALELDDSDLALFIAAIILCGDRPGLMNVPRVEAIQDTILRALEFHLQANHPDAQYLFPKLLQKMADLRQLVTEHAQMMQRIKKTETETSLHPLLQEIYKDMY
Vitamin D3 receptor (Homo sapiens), sequence (P11473 whole entry, looked up): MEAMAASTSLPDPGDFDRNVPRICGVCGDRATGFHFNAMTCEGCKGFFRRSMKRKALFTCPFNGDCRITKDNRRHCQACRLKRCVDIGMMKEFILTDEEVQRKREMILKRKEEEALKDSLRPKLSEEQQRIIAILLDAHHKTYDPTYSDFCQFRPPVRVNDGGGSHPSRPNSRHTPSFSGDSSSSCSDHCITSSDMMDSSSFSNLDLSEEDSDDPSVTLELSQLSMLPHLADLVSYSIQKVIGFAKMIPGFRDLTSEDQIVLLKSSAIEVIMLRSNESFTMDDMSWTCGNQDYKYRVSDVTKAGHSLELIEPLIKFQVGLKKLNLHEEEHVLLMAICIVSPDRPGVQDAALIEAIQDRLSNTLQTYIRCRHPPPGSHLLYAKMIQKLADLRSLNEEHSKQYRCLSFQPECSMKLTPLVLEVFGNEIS
Estrogen receptor (Homo sapiens), sequence (P03372 whole entry, looked up): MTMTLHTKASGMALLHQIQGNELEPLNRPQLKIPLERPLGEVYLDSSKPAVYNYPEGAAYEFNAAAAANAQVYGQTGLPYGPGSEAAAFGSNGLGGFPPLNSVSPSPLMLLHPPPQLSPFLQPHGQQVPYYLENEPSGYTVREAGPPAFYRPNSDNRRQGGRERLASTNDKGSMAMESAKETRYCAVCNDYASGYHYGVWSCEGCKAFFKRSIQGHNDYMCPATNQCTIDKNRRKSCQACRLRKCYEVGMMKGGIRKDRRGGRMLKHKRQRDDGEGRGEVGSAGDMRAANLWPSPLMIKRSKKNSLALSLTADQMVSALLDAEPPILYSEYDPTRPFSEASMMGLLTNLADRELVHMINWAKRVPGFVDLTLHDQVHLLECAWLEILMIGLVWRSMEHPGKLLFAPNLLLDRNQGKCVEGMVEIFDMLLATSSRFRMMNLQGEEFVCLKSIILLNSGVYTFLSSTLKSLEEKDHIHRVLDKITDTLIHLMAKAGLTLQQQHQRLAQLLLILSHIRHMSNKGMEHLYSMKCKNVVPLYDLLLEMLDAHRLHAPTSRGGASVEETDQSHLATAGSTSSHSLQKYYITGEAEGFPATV

In the case of `N#CSCSC#N`, the caspase-3 activation in experiment [1] is -3.87%. Also, the Potency entry in [2], in experiment [14] and in experiment [15] was “inactive” throughout. For the same compound, the Potency in experiment [3] was 39.8 µM (active); in experiment [4] it was 10 µM (active); in [5], 6.31 µM (active); in [6] it was 6.31 µM (active); in experiment [7], 10 µM (active); in experiment [8] it was 12.6 µM (active). For the same compound, the Potency in [9] is 3.98 µM (active); in experiment [10] it was 7.94 µM (active); in [11] it was 5.01 µM (active); in [12], 3.98 µM (active); in experiment [13] it was 25.1 µM (active); in experiment [16], 28.2 µM (active).
`O=C(CCl)c1ccccc1`: the caspase-3 activation in experiment [1] was -5.13%. In addition, the Potency result in experiment [2], in [14] and in experiment [15] was “inactive” each time. For the same compound, the Potency in experiment [4] is 25.1 µM (active); in experiment [5] it was 10 µM (active); in experiment [6], 15.8 µM (active); in experiment [7], 12.6 µM (active); in experiment [8], 12.6 µM (active); in experiment [9], 7.94 µM (active). For the same compound, the Potency in experiment [10] is 12.6 µM (active); in [11] it was 6.31 µM (active); in [12] it was 7.94 µM (active); in experiment [18], 16.8 µM (active); in experiment [16] it was 35.5 µM (active). Besides, the outcome in experiment [17] was inactive. The max response in experiment [16] was -16%.
Turning to `Oc1c(Br)c(Br)c(Br)c(Br)c1Br`, the caspase-3 activation in experiment [1] is 10.1%. Also, the Potency entry in experiment [2], in experiment [3], in experiment [4], in [5], in experiment [6] and in experiment [7] was “inactive” each time. Also, the Potency result in [8], in experiment [10], in [11], in experiment [12] and in experiment [15] was “inactive” throughout. Also, the figures for the Potency in experiment [19] and in [14] were 39.8 µM [inconclusive] (active) and 33.5 µM (active), respectively. Further, the result in experiment [20] and in experiment [17] was inactive. Further, in experiment [16], the max response was -15.8%.
As to `CCCCCCCCn1sccc1=O`, the caspase-3 activation in [1] was -3.17%. Also, the Potency was 12.6 µM (active) in experiment [2]; 31.6 µM (active) in experiment [3]; 5.01 µM (active) in experiment [4]; 3.98 µM (active) in [5]; 15.8 µM (active) in experiment [6]; 6.31 µM (active) in [7]. In addition, the Potency in experiment [8] was 7.94 µM (active); in experiment [9], 2.51 µM (active); in experiment [10] it was 10 µM (active); in experiment [11], 2.51 µM (active); in experiment [12] it was 2.51 µM (active); in experiment [19], 14.1 µM [inconclusive] (active). Also, in experiment [18], the Potency was 11.9 µM (active). Moreover, the compound was classed as inactive in [20] and in experiment [17]. The activation in experiment [13] is -5.11%.
Take `Oc1c(Cl)cc(Cl)cc1Cl`: the activation in experiment [13] was -6.01% and -1.45%. Besides, the max response in experiment [16] was -4.3% and -11%.
Consider `N#CC(Cl)Cl`, for which the caspase-3 activation in [1] was 0.178%. For the same compound, the Potency result in [3], in experiment [4], in experiment [5] and in [14] was “inactive” throughout. Further, the Potency in [6] was 20 µM (active); in experiment [7], 12.6 µM (active); in [8], 12.6 µM (active); in experiment [10] it was 50.1 µM (active); in [13] it was 39.8 µM (active); in [18], 33.5 µM (active). Further, in experiment [16], the Potency is 14.1 µM (active). The result in experiment [20] and in experiment [17] was inactive.

(Values after PubChem BioAssay (NCATS).)
